Assay results published in the supplement of paper PMC10941209.

System: Toxoplasma gondii RH 2F1 tachyzoites (intracellular in HFF)
Assay: parasite survival relative to DMSO control; higher = less antiparasitic activity, active = 20 or less
Details: 1 µM; 72 h
Procedure, shortened: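 Parasite survival was taken as the CPRG signal relative to DMSO-treated infected wells, given as a percentage. To obtain it, HFF cells (5 × 10^3 cells/well, 96-well plates) were infected for 3 h in D2 medium with 5 × 10^3 β-galactosidase-expressing Toxoplasma gondii RH-2F1 tachyzoites, then exposed to compound at 1 μM for 72 h at 37°C in 5% CO2. Absorbance at 570 nm was measured 30 min after CPRG was added to lysed cells, and 2 or more biological replicates were run.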

SMILES | parasite survival
Nc1cc(N)c2nc(-c3ccccc3)c(Nc3ccc(F)cc3)nc2c1 | 7.94% (active)
Nc1nc2c(Cc3cccnc3)c[nH]c2c(=O)[nH]1 | 72.8% (inactive)
Cc1[nH]c2ccccc2c1CC(=O)N[C@@H](Cc1ccccc1)C(=O)N(C)c1ccccc1 | 83.1% (inactive)
OCCCCn1cnc2c(O)nc(NCc3ccc(Cl)c(Cl)c3)nc21 | 59.7% (inactive)
CCC(CC)[C@H](NC(C)=O)[C@@H]1[C@H](O)[C@@H](C(=O)O)C[C@H]1NC(=N)N | 69.6% (inactive)
O=C(Nc1nnc(-c2ccc(Cl)cc2)o1)c1nc2ccccc2s1 | 62.5% (inactive)
C=C(C)n1c(=O)n(Cc2ccccc2C)c2ccccc21 | 44.5% (inactive)
Nc1nc(O)c2ncn([C@@H]3O[C@H](CO)[C@@H](O)[C@H]3F)c2n1 | 75.9% (inactive)
O=c1oc2ccc(Br)cc2cc1CSc1ncc[nH]1 | 63.6% (inactive)
NC(=S)N/N=C/c1ncccc1N | 37.3% (inactive)
COc1ccc(C2CNC(=O)C2)cc1OC1CCCC1 (stereo not given) | 69.8% (inactive)
Cc1ccccc1NC(=O)Nc1cccc([N+](=O)[O-])c1 | 24.2% (inactive)
CSc1ccc2c(c1)C(N1CCN(C)CC1)Cc1ccccc1S2 (stereo not given) | 34.5% (inactive)
O=C(NC(=O)N1CCCc2ccccc21)c1ccc(Cl)cc1Cl | 55.9% (inactive)
CC(C)(C)c1cc(CCC(=O)N2CCC2)cc(C(C)(C)C)c1O | 52.9% (inactive)
O=C(NCc1ccccc1Cl)c1cnc2ccccc2n1 | 45.6% (inactive)
COC(=O)Nc1nc2c(C)cccc2[nH]1 | 36.4% (inactive)
CCCCCc1ccc(C(=O)NCCn2cc(CCCCCc3c[nH]c(N)n3)nn2)cc1 | 67.5% (inactive)
COc1ccc(OCc2ccc(COc3c(Cl)cccc3Cl)cc2)c(Cl)c1 | 72% (inactive)
O=c1ccc2ncc(=O)n3c2n1CC3CN1CCC(NCc2cc3c(cn2)OCCC3)CC1 (stereo not given) | 44.7% (inactive)

SMILES | parasite survival
N[C@H]1CCC[C@H]1C(=O)O | 78.4% (inactive)
COc1ccc2cc3[n+](cc2c1OCCN(CCn1cncn1)Cc1ccc(F)cc1F)CCc1cc2c(cc1-3)OCO2 | 47.3% (inactive)
CCCC1(C2CC2)c2cc(Cl)ccc2NC(=O)N1C (stereo not given) | 70.4% (inactive)
C[C@H](NC(=O)C(=O)Nc1ccccc1C(C)(C)C)C(=O)N[C@@H](CC(=O)O)C(=O)COc1c(F)c(F)cc(F)c1F | 6% (active)
CC(C)(C)c1ccc(C(=O)NC(=O)N2CCCc3ccccc32)cc1 | 49.9% (inactive)
CC(C)Oc1ccc(-c2nc(-c3cccc4c3CC[C@@H]4NCCO)no2)cc1C#N | 41.9% (inactive)
COc1ccc(COc2cc3oc(=O)c4cc(C(C)O)ccc4c3cc2OC)cc1 (stereo not given) | 57% (inactive)
C[C@@H](c1nc(-c2ccc(C#N)cc2)cs1)[C@](O)(Cn1cncn1)c1ccc(F)cc1F | 62.9% (inactive)
CCOC(=O)Nc1cc(NC(C)CC(C)CN(CC)CC)c2nc(-c3ccccc3)c(-c3ccccc3)nc2n1 (stereo not given) | 7.01% (active)
O=C(Nc1cccc(C2=NCCN2)c1)c1ccc(-c2ccc(C(=O)Nc3cccc(C4=NCCN4)c3)cc2)cc1 | 22.1% (inactive)
Cc1ccc(N2CCC(CCOc3ccc(S(C)(=O)=O)cc3)CC2)nn1 | 73.2% (inactive)
CCCCC(CC)CNC(=N)NC(=N)NCCCCCCNC(=N)NC(=N)NCC(CC)CCCC (stereo not given) | 3.8% (active)
CC[C@@H](CO)NCCN[C@@H](CC)CO | 55.4% (inactive)
C=CCc1cc(Cc2cnc(N)nc2N)cc(OC)c1O | 29.8% (inactive)
N=c1n(CCN2CCCCC2)c2ccccc2n1CC(O)COc1ccc(Cl)cc1Cl (stereo not given) | 10.8% (active)
c1ccc(-c2nnc3c4ccccc4c(N4CCNCC4)nn23)cc1 | 11.3% (active)
CC1(C)Cc2c(C#N)c(SCCc3ccccc3)nc(N3CCOCC3)c2CO1 | 39.6% (inactive)
CC1(C)CC(NC(=O)C(=O)Nc2ccc(Cl)cc2)CC(C)(C)N1 | 69.9% (inactive)
CC(=O)Nc1cc(NS(=O)(=O)c2ccc(Cl)cc2)cc2c(Cl)[nH]nc12 | 52% (inactive)
CC(Oc1ccc(Cl)cc1Cl)C(=O)NCc1ccc2c(c1)OCO2 (stereo not given) | 31.2% (inactive)
